Assay results taken from PubChem BioAssay AID1159580 (chemical genetic matrix, 2015).
Screen size: about 5,500 compounds; about 2,000 (36%) were called active. Roughly 18% stayed inconclusive and do not appear here. The list shows a part of the results. A number with no mark means an inactive call. Rule as the data show it: active = normalized growth mostly below about 0.91 (no sharp cut-off); inconclusive = no clear call, values can overlap the other calls; inactive = mostly above about 0.92.

Assay: chemical genetic growth profiling, strain panel (AID 1159580);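 also: tested at 20 µM; growth read once vehicle control cultures reached saturation at 30 °C; 1 = growth at the plate median or of vehicle wells; lower values mean less growth of the strain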
Settings: S. cerevisiae deletion strains, growth OD

What does the source list for CC(=O)O[C@@H]1CC[C@]2(C)C3CC[C@]4(C)C(=O)CCC4C3CC[C@H]2C1 (stereo partly drawn)?
normalized growth (locus YJL187C, strain SWE1 (second series), hits give low values): 0.955; normalized growth (locus YJR043C, strain POL32, hits give low values): 0.962; normalized growth (locus YJR075W, strain HOC1, hits give low values): 0.982; normalized growth (locus YKL009W, strain mrt4, hits give low values): 0.941; normalized growth (locus YKL068W, hits give low values): 0.979; normalized growth (locus YKL085W, strain MDH1 (second series), hits give low values): 0.954; normalized growth (locus YKL085W, strain MDH1, hits give low values): 0.954; normalized growth (locus YKL160W, strain elf1, hits give low values): 1.03; normalized growth (locus YKL190W, strain CNB1, hits give low values): 0.973; normalized growth (locus YKR001C, strain vps1, hits give low values): 0.984; normalized growth (locus YKR026C, strain gcn3, hits give low values): 0.982; normalized growth (locus YKR091W, strain srl3, hits give low values): 0.989; normalized growth (locus YLL001W, strain dnm1, hits give low values): 0.974; normalized growth (locus YLL026W, hits give low values): 0.999; normalized growth (locus YLL041C, strain sdh2, hits give low values): 0.986; normalized growth (locus YLR027C, strain aat2, hits give low values): 0.962; normalized growth (locus YLR039C, strain RIC1, hits give low values): 0.772; normalized growth (locus YLR058C, strain SHM2, hits give low values): 0.96; normalized growth (locus YLR102C, strain apc9, hits give low values): 0.991; normalized growth (locus YLR221C, strain rsa3, hits give low values): 0.91; normalized growth (locus YLR258W, strain gsy2, hits give low values): 0.974; normalized growth (locus YLR262C, strain YPT6 (second series), hits give low values): 0.725 (active); normalized growth (locus YLR262C, strain YPT6, hits give low values): 0.672; normalized growth (locus YLR268W, strain sec22, hits give low values): 0.979; normalized growth (locus YLR320W, strain mms22, hits give low values): 0.868 (active); normalized growth (locus YLR330W, strain CHS5, hits give low values): 0.933; normalized growth (locus YLR342W, strain FKS1 (second series), hits give low values): 0.804; normalized growth (locus YLR342W, strain FKS1, hits give low values): 0.962; normalized growth (locus YLR357W, strain rsc2, hits give low values): 1.02; normalized growth (locus YLR370C, strain arc18, hits give low values): 1.02; normalized growth (locus YLR371W, strain rom2, hits give low values): 0.992; normalized growth (locus YLR384C, strain iki3, hits give low values): 1.02; normalized growth (locus YLR418C, strain cdc73, hits give low values): 0.843; normalized growth (locus YML016C, strain PPZ1, hits give low values): 0.969; normalized growth (locus YML032C, strain rad52, hits give low values): 0.885 (active); normalized growth (locus YML120C, strain ndi1, hits give low values): 0.943; normalized growth (locus YML124C, strain tub3, hits give low values): 1; normalized growth (locus YMR058W, strain fet3, hits give low values): 0.95; normalized growth (locus YMR078C, strain ctf18, hits give low values): 1; normalized growth (locus YMR125W, strain sto1, hits give low values): 1; normalized growth (locus YMR129W, hits give low values): 1; normalized growth (locus YMR205C, strain PFK2, hits give low values): 0.867 (active); normalized growth (locus YMR223W, strain ubp8, hits give low values): 0.916; normalized growth (locus YMR231W, strain pep5, hits give low values): 0.993; normalized growth (locus YMR307W, strain GAS1, hits give low values): 0.797; normalized growth (locus YNL067W, strain RPL9B, hits give low values): 1; normalized growth (locus YNL071W, strain lat1, hits give low values): 0.949; normalized growth (locus YNL209W, strain ssb2, hits give low values): 0.989; normalized growth (locus YNL233W, strain BNI4, hits give low values): 0.941; normalized growth (locus YNL248C, strain rpa49, hits give low values): 0.963; normalized growth (locus YNL250W, strain rad50, hits give low values): 0.963; normalized growth (locus YNL271C, strain bni1, hits give low values): 0.979; normalized growth (locus YNL298W, strain CLA4, hits give low values): 0.913; normalized growth (locus YNL307C, strain MCK1, hits give low values): 0.848 (active); normalized growth (locus YNL322C, strain KRE1 (second series), hits give low values): 1.02; normalized growth (locus YNR049C, strain mso1, hits give low values): 1.01; normalized growth (locus YNR052C, strain pop2, hits give low values): 0.877 (active); normalized growth (locus YOL012C, strain htz1): 1.51; normalized growth (locus YOL147C, strain pex11, hits give low values): 0.865 (active); normalized growth (locus YOR001W, strain rrp6, hits give low values): 0.891 (active); normalized growth (locus YOR061W, strain CKA2, hits give low values): 0.942; normalized growth (locus YOR069W, strain VPS5, hits give low values): 0.977; normalized growth (locus YOR070C, strain gyp1, hits give low values): 1; normalized growth (locus YOR080W, strain dia2, hits give low values): 1.01; normalized growth (locus YOR083W, strain WHI5, hits give low values): 0.975; normalized growth (locus YOR106W, strain vam3, hits give low values): 0.978; normalized growth (locus YOR136W, strain idh2, hits give low values): 0.998; normalized growth (locus YOR144C, strain elg1, hits give low values): 1; normalized growth (locus YOR184W, strain ser1, hits give low values): 0.713 (active); normalized growth (locus YOR265W, strain rbl2, hits give low values): 0.983; normalized growth (locus YOR270C, strain vph1, hits give low values): 0.72 (active); normalized growth (locus YOR290C, strain snf2, hits give low values): 0.958; normalized growth (locus YOR316C, strain cot1, hits give low values): 0.986; normalized growth (locus YPL051W, strain arl3, hits give low values): 1; normalized growth (locus YPL078C, strain atp4, hits give low values): 0.964; normalized growth (locus YPL106C, strain sse1, hits give low values): 1.03; normalized growth (locus YPL240C, strain hsp82, hits give low values): 0.99; normalized growth (locus YPL241C, strain CIN2, hits give low values): 0.985; normalized growth (locus YPR119W, strain clb2, hits give low values): 0.994; normalized growth (locus YPR141C, strain kar3, hits give low values): 0.991; normalized growth (locus YPR163C, strain tif3, hits give low values): 0.981; normalized growth (locus YPR167C, strain met16, hits give low values): 0.942; normalized growth (strain wtn01, hits give low values): 1.01
